Details in all cases: Compound concentration 20.0 uM
Test [1] deals with Tyrosine-protein kinase ABL1 (Homo sapiens) (UniProt P00519).
For test [2], the target named is Bromodomain-containing protein 4 (Homo sapiens) (UniProt O60885).
Test [3] deals with Cyclin-dependent kinase 2 (Homo sapiens) (UniProt P24941).
For test [4], the target named is Casein kinase I isoform delta (Homo sapiens) (UniProt P48730).
Test [5] has as its target Glycogen synthase kinase-3 beta (Homo sapiens) (UniProt P49841).
Test [6] has as its target Mitogen-activated protein kinase 1 (Homo sapiens) (UniProt P28482).
Test [7] has as its target T1, Aurora kinase A (Homo sapiens) (UniProt O14965).
T1 sequence (whole entry): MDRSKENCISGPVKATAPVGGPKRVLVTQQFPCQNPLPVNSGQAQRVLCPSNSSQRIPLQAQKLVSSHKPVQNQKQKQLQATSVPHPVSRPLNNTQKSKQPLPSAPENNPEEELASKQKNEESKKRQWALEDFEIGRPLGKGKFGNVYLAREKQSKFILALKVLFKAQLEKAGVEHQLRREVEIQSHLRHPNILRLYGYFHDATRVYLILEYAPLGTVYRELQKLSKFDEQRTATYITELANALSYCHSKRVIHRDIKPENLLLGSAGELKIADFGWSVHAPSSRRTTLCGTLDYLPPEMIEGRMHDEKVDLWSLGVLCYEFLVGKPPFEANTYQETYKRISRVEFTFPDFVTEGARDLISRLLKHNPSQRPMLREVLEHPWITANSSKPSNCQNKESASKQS

Test [8] concerns the target T2, Transcription intermediary factor 1-alpha (Homo sapiens) (UniProt O15164).
T2 sequence (whole entry): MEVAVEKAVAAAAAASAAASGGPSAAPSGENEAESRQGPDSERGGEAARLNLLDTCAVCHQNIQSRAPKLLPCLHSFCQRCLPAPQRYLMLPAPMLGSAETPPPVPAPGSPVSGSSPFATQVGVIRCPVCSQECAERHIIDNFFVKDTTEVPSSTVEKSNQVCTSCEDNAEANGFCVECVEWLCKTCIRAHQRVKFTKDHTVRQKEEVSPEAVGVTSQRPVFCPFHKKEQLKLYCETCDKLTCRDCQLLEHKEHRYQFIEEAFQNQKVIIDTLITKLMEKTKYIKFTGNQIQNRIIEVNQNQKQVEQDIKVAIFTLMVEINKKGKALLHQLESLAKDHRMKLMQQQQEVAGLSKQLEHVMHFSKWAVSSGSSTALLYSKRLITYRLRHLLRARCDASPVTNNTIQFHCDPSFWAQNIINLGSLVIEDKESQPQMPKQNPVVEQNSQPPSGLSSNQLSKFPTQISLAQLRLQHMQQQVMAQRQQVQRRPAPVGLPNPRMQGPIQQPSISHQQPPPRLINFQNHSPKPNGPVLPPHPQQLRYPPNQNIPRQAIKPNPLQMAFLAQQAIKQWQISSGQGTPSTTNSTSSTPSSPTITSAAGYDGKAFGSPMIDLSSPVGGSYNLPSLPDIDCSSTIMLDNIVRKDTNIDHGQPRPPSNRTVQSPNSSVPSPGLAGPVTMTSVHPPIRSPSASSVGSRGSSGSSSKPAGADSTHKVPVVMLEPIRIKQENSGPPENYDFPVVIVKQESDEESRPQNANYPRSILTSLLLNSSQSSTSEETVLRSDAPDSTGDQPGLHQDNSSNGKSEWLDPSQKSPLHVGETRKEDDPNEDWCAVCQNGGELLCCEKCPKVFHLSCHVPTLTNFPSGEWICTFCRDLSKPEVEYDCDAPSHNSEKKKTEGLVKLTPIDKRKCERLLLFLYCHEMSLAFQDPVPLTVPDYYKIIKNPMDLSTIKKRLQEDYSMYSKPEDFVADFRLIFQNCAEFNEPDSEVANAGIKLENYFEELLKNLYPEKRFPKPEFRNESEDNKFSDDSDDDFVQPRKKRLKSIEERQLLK

The source of these data is ChEMBL document CHEMBL5724796, “Tm Shift (DSF) assay results for EUbOPEN Chemogenomics Library” (2024).

Sequence of Casein kinase I isoform delta (Homo sapiens) (P48730 whole entry, looked up, canonical isoform): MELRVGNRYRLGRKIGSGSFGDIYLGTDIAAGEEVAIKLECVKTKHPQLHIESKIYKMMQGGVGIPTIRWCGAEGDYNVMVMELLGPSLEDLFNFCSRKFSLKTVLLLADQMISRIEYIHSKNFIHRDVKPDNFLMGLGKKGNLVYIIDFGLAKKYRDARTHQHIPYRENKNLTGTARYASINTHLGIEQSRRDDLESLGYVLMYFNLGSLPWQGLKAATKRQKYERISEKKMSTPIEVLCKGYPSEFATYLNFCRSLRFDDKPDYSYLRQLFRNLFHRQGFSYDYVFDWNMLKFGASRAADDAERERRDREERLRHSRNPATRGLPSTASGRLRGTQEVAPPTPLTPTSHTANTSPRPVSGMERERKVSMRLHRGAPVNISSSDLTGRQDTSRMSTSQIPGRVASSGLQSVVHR
Sequence of Tyrosine-protein kinase ABL1 (Homo sapiens) (P00519 whole entry): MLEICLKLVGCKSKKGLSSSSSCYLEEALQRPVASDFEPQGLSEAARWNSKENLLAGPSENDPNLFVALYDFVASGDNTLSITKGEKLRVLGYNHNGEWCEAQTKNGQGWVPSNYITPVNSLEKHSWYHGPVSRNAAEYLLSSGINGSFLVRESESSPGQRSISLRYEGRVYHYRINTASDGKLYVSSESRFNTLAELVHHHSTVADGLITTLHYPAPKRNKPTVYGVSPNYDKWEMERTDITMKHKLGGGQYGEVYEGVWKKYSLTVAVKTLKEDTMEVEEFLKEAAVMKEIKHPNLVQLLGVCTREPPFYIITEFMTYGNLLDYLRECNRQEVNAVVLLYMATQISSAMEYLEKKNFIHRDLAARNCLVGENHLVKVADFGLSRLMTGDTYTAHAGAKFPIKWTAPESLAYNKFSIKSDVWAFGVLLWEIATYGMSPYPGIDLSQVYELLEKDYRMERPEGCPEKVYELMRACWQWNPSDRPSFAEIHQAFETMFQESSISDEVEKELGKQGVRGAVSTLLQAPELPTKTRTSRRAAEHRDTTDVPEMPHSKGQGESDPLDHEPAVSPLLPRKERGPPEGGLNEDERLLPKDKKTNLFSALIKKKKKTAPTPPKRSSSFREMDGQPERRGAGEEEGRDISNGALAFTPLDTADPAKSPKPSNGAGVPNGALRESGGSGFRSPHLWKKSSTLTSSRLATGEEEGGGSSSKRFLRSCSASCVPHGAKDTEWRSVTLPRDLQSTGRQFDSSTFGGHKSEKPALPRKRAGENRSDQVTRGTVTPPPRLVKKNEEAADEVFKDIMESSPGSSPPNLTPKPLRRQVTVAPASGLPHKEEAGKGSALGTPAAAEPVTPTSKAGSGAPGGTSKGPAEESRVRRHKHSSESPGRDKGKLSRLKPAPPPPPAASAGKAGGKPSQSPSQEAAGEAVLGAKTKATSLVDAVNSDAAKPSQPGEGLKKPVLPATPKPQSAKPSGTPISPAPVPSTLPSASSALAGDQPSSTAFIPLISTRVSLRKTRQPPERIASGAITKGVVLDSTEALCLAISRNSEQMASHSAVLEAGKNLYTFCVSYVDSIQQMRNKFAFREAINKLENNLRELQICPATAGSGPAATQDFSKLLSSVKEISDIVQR
Sequence of Glycogen synthase kinase-3 beta (Homo sapiens) (P49841 whole entry, looked up): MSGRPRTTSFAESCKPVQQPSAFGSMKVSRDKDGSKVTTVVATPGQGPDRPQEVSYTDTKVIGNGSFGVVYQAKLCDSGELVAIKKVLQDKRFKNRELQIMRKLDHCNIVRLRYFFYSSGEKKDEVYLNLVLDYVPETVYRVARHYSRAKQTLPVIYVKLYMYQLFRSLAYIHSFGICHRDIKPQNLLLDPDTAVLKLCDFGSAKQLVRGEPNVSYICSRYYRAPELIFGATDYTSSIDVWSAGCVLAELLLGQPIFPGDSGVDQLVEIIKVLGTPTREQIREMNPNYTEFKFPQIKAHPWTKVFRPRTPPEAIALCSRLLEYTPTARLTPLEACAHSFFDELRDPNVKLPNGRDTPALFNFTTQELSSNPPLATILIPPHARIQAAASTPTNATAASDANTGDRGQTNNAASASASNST
Sequence of Mitogen-activated protein kinase 1 (Homo sapiens) (P28482 whole entry): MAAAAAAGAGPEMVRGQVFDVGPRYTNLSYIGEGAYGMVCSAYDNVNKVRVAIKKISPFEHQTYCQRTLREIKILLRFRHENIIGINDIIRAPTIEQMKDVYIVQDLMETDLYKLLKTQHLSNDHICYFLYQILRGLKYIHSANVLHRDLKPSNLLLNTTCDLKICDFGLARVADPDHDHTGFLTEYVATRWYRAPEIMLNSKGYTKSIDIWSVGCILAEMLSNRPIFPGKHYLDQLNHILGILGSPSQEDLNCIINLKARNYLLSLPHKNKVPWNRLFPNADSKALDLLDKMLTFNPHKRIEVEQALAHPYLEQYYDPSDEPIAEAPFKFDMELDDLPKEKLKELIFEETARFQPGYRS

As usually defined, the ΔTm is the shift of the melting midpoint relative to a reference. For `O=C(Nc1ccc2[nH]nc(-c3ccncc3)c2c1)[C@@H]1CCN(CC(=O)N2CCN(c3ccc(-c4ncccn4)cc3)CC2)C1`, the ΔTm is 1.95 °C in test [1]; -1.51 °C in test [2]; 0.12 °C in test [3]; 1.66 °C in test [4]; 1.44 °C in test [5]; 13.1 °C in test [6]. Also, the ΔTm is 3.82 °C in test [7] and -0.46 °C in test [8].

In the case of `O=C(c1cc(Cl)c(O)c(Cl)c1)N1CS(=O)(=O)c2ccccc21`, the ΔTm is 0.71 °C in test [1]; -0.92 °C in test [2]; 0.15 °C in test [3]; -0.26 °C in test [4]; 0.51 °C in test [5]; 0.24 °C in test [6]. For the same compound, the thermal shift (ΔTm) is -2.22 °C in test [7] and -0.84 °C in test [8].

With `CC(C)Cn1c(=O)n(C)c(=O)c2c(C(=O)N3CC[C@@H](O)C3)c(Cc3ccnc4ccccc34)sc21`, the shift in melting temperature (ΔTm) in test [1] is -0.39 °C; in test [2], 2.2 °C; in test [3], 0.16 °C; in test [4], 0.09 °C; in test [5] it was -1.09 °C; in test [6], 0.11 °C. The shift in melting temperature (ΔTm) was -0.87 °C in test [7] and 2.02 °C in test [8].

Turning to `NC(=O)[C@H]1CCCCc2c1[nH]c1ccc(Cl)cc21`, the thermal shift (ΔTm) in test [1] was 1.15 °C; in test [2], -1.22 °C; in test [3] it was 0.22 °C; in test [4] it was 0.38 °C; in test [5], 0.6 °C; in test [6], -0.5 °C. Moreover, the results for the shift in melting temperature (ΔTm) in test [7] and in test [8] were 1.7 °C and 0.16 °C, respectively.

Consider `O=C(N(CCc1ccccc1)C1CCCCC1)n1ncc(-c2ccc(OC(F)(F)F)cc2)n1`, for which the ΔTm in test [1] is -0.68 °C; in test [2], -2.75 °C; in test [3], 0.18 °C; in test [4], 0.03 °C; in test [5], -3.35 °C; in test [6] it was 0.11 °C. Further, the ΔTm was -1.75 °C in test [7] and 0.14 °C in test [8].

`CC(C)(C)c1ccc(CN(C(=O)CN(Cc2c(F)c(F)c(F)c(F)c2F)S(=O)(=O)c2ccc(F)cc2)c2ccc(C(=O)NO)cc2)cc1`: the ΔTm in test [1] is 1.56 °C; in test [2], 8.81 °C; in test [3] it was 9.04 °C; in test [4], -5.74 °C; in test [5], 14.4 °C; in test [6], -2.29 °C. Further, the shift in melting temperature (ΔTm) in test [7] is 9.93 °C; in test [8] it was 0 °C.

`COc1ccc(C2C(C#N)=C(N)OC3=C2C(=O)CC(c2cccc4ccccc24)C3)cc1` (stereo not given): the shift in melting temperature (ΔTm) in test [1] is 0.45 °C; in test [2], -2.45 °C; in test [3], -0.04 °C; in test [4], -0.36 °C; in test [5], -0.68 °C; in test [6], 0.85 °C. The results for the ΔTm in test [7] and in test [8] were -1.95 °C and 1.45 °C, respectively.

For `O=C(C=Cc1ccc(O)cc1)c1ccc(O)cc1O`, the ΔTm amounted to 6.6 °C in test [1]; 1.51 °C in test [2]; 1.64 °C in test [3]; 1.31 °C in test [4]; 2.87 °C in test [5]; 1.33 °C in test [6]. In addition, the thermal shift (ΔTm) in test [7] is 1.81 °C; in test [8] it was -0.03 °C.

In the case of `CC(C)[C@@H]1NC(=O)[C@H](Cc2ccc(O)cc2)NC(=O)[C@@H](CC(=O)O)NC(=O)S[C@@H](C(=O)O)NC(=O)[C@H]([C@H](C)O)NC(=O)[C@H](Cc2ccc(O)cc2)NC(=O)[C@H](Cc2c[nH]c3ccccc23)NC(=O)[C@H](CCCNC(=N)N)NC(=O)[C@H](Cc2c[nH]c3ccccc23)NC(=O)[C@H](C)NC(=O)[C@H](CO)NC(=O)[C@H](CCCNC(=N)N)NC(=O)[C@H]([C@H](C)O)NC(=O)[C@H](CC(N)=O)NC(=O)[C@H](Cc2ccc(O)cc2)NC1=O`, the thermal shift (ΔTm) is 0.39 °C in test [1]; -2.6 °C in test [2]; 0.11 °C in test [3]; -0.3 °C in test [4]; -0.36 °C in test [5]; 0.08 °C in test [6]. The shift in melting temperature (ΔTm) in test [7] is -2.45 °C; in test [8] it was -0.7 °C.

In the case of `C[C@]12CCCN1CC1=NNC(=O)c3cc(F)cc4[nH]c2c1c34`, the ΔTm in test [1] was determined as 0.67 °C; in test [2], 2.16 °C; in test [3], 2.04 °C; in test [4], 1.06 °C; in test [5], 8.59 °C; in test [6], 0.1 °C. In addition, the results for the ΔTm in test [7] and in test [8] were 1.26 °C and 0 °C, respectively.

Turning to `CN(CCCCCCNc1ccnc2cc(Cl)ccc12)CCCCCCNc1ccnc2cc(Cl)ccc12`, the ΔTm was -1.1 °C in test [1]; 2.96 °C in test [2]; 0.27 °C in test [3]; -0.85 °C in test [4]; -0.7 °C in test [5]; -0.51 °C in test [6]. Further, the ΔTm in test [7] was -1.69 °C; in test [8], 0.54 °C.

For `CCNC(=O)/C=C/c1cccc(Br)c1`, the ΔTm was 0.39 °C in test [1]; -0.78 °C in test [2]; 0.01 °C in test [3]; -0.27 °C in test [4]; -0.4 °C in test [5]; -0.04 °C in test [6]. The results for the ΔTm in test [7] and in test [8] were -2.22 °C and -0.12 °C, respectively.

As to `C[C@H](c1nc2c(cnn2C2CCOCC2)c(=O)[nH]1)N1CC(Oc2ccccc2)C1`, the ΔTm in test [1] was 0.76 °C; in test [2], -2.52 °C; in test [3], 0.6 °C; in test [4], -0.29 °C; in test [5], 3.31 °C; in test [6], 0.49 °C. In addition, the ΔTm in test [7] is -1.78 °C; in test [8], 0.73 °C.

On to `CCCn1/c(=N/C(=O)c2cccc(C(N)=O)c2)[nH]c2ccccc21`, for which the thermal shift (ΔTm) in test [1] was 1.41 °C; in test [2], -1.51 °C; in test [3] it was 0.06 °C; in test [4], 0.95 °C; in test [5] it was -0.17 °C; in test [6], -1.41 °C. The thermal shift (ΔTm) in test [7] was -0.08 °C; in test [8] it was -0.27 °C.

`O=C(O)CCNc1cc(N2CCc3ccccc3CC2)nc(-c2ccccn2)n1`: the shift in melting temperature (ΔTm) in test [1] was 0.06 °C; in test [2], 0.28 °C; in test [3], -0.09 °C; in test [4] it was -0.34 °C; in test [5] it was 0 °C; in test [6] it was -0.2 °C. In addition, the shift in melting temperature (ΔTm) is -1.3 °C in test [7] and 0.15 °C in test [8].
